Key:
Assay in all cases: DAPPL (digital affinity profiling via proximity ligation, sequencing); 10 mM Tris-HCl pH 7.5, 50 mM NaCl, 1 mM DTT, 4% glycerol, room temperature, 30 min; GST-TFs on glutathione beads, 16-mer random dsDNA library, 0.1% formaldehyde crosslink after washing; high values mean tight binding
FEV = target: T1, FEV (Homo sapiens, UniProt Q99581 1-238); settings: protein: recombinant; tags: N-terminal GST; dsDNA, one strand shown
T1 sequence: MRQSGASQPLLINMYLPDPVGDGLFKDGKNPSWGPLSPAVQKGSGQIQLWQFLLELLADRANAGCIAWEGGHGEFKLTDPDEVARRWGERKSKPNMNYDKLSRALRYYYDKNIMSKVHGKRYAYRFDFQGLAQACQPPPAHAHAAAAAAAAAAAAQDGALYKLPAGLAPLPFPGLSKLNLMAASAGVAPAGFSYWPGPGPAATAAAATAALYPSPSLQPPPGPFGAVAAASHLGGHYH
Summary of the method: (§1)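 Pools were built from human transcription factors expressed in yeast as GST fusions, captured on glutathione beads and DNA-barcoded, along with a tag-only sample. Incubation with 200 nmole of a 16-mer random double-stranded DNA library lasted 30 min at room temperature in Tris/NaCl/DTT/glycerol buffer, and was followed by washing, 0.1% formaldehyde crosslinking, proximity ligation, PCR amplification and Illumina NextSeq500 sequencing. Binding signal is the quotient of each hexamer's read frequency for a factor and its frequency for the tag-only sample.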

ETV5 = ETV5 (Homo sapiens, UniProt P41161 1-510); settings: protein: recombinant; tags: N-terminal GST; dsDNA, one strand shown
Summary of the method: as §1

HSF1 = HSF1 (Homo sapiens, UniProt Q00613 1-529); settings: protein: recombinant; tags: N-terminal GST; chain copies: 3; dsDNA, one strand shown
Summary of the method: as §1

SPIC = target: T2, SPIC (Homo sapiens, UniProt Q8N5J4 1-248); settings: protein: recombinant; tags: N-terminal GST; dsDNA, one strand shown
T2 sequence: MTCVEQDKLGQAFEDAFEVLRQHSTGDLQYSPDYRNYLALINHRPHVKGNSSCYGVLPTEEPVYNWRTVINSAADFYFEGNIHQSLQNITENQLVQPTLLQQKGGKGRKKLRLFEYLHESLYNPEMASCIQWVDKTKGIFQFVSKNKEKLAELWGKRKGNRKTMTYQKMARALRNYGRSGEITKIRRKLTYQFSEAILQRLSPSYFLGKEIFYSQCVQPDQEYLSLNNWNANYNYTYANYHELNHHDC
Summary of the method: as §1

ELF4 = ELF4 (Homo sapiens, UniProt Q99607 1-663); settings: protein: recombinant; tags: N-terminal GST; dsDNA, one strand shown
Summary of the method: as §1

ELK4 = target: T3, ELK4 (Homo sapiens, UniProt P28324-2 1-405); settings: protein: recombinant; tags: N-terminal GST; dsDNA, one strand shown
T3 sequence: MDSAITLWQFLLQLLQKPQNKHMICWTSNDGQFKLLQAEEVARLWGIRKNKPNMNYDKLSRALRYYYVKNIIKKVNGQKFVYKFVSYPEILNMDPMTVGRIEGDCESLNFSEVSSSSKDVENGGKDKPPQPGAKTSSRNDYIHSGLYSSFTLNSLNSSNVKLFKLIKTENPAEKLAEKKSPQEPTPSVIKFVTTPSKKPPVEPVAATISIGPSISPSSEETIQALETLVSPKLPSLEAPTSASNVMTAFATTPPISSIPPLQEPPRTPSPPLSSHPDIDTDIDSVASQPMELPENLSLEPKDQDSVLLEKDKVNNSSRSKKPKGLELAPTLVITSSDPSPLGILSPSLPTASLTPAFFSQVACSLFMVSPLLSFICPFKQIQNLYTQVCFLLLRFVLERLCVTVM
Summary of the method: as §1

ETV2 = target: T4, ETV2 (Homo sapiens, UniProt O00321 1-342); settings: protein: recombinant; tags: N-terminal GST; dsDNA, one strand shown
T4 sequence: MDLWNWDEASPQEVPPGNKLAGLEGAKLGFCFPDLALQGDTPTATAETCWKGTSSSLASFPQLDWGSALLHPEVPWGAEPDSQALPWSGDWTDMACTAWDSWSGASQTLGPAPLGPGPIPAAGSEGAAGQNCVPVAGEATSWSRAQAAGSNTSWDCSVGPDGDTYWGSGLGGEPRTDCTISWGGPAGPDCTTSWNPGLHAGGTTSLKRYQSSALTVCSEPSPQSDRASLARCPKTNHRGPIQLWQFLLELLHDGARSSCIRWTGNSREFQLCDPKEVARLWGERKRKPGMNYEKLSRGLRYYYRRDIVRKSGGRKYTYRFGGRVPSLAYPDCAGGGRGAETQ
Summary of the method: as §1

ELF3 = target: T5, ELF3 (Homo sapiens, UniProt P78545 1-371); settings: protein: recombinant; tags: N-terminal GST; dsDNA, one strand shown
T5 sequence: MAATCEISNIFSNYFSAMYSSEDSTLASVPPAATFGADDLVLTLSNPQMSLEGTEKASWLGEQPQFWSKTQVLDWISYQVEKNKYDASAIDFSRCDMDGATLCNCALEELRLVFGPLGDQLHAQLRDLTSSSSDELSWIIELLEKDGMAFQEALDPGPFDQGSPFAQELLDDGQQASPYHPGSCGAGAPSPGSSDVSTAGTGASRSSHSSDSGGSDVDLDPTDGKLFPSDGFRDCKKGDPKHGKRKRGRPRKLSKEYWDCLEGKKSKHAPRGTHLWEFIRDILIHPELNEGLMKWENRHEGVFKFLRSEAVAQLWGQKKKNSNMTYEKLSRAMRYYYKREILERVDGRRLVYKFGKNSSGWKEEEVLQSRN
Summary of the method: as §1

CRX = CRX (Homo sapiens, UniProt O43186 1-299); settings: protein: recombinant; tags: N-terminal GST; dsDNA, one strand shown
Summary of the method: as §1

ETV1 = ETV1 (Homo sapiens, UniProt P50549 1-477); settings: protein: recombinant; tags: N-terminal GST; dsDNA, one strand shown
Summary of the method: as §1

ERF = target: T6, ERF (Homo sapiens, UniProt P50548 1-548); settings: protein: recombinant; tags: N-terminal GST; dsDNA, one strand shown
T6 sequence: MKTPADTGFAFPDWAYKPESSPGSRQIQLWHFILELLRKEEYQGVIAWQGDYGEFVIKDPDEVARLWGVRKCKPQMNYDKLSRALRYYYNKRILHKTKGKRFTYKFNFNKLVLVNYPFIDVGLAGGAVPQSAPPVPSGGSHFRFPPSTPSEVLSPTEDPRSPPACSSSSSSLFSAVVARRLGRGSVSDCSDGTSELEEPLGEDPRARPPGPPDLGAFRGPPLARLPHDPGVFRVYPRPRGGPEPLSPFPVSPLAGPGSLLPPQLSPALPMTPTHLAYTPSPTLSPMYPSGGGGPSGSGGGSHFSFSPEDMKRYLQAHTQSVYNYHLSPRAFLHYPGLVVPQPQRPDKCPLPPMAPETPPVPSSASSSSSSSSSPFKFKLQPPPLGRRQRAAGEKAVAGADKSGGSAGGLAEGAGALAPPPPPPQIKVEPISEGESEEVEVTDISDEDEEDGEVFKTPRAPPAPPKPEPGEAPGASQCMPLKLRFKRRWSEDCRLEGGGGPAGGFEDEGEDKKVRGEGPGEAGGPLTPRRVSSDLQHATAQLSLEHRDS
Summary of the method: as §1

ETV3L = target: T7, ETV3L (Homo sapiens, UniProt Q6ZN32 1-361); settings: protein: recombinant; tags: N-terminal GST; dsDNA, one strand shown
T7 sequence: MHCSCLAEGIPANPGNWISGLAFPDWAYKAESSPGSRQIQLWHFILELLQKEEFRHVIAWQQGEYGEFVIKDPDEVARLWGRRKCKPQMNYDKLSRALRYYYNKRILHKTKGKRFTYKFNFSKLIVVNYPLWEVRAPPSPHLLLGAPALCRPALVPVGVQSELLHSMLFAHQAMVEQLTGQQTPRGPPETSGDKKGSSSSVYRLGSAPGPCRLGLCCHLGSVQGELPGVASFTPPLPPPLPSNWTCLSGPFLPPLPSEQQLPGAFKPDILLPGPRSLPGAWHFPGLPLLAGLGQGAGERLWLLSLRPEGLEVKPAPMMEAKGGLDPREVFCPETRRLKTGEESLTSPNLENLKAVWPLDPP
Summary of the method: as §1

ETS2 = target: T8, ETS2 (Homo sapiens, UniProt P15036 1-469); settings: protein: recombinant; tags: N-terminal GST; dsDNA, one strand shown
T8 sequence: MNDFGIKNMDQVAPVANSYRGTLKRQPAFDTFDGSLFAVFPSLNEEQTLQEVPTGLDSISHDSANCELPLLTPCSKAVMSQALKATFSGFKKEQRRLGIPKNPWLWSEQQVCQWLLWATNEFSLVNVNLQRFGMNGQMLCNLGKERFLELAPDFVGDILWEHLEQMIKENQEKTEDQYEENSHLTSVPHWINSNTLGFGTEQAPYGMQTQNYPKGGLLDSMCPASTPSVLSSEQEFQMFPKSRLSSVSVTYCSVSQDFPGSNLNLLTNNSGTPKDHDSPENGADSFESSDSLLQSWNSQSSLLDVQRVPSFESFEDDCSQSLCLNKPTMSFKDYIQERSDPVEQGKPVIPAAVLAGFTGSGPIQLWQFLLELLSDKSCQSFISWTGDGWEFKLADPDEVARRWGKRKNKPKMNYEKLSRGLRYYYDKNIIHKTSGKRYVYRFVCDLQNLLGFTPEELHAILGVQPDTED
Summary of the method: as §1

SPDEF = target: T9, SPDEF (Homo sapiens, UniProt O95238 1-335); settings: protein: recombinant; tags: N-terminal GST; dsDNA, one strand shown
T9 sequence: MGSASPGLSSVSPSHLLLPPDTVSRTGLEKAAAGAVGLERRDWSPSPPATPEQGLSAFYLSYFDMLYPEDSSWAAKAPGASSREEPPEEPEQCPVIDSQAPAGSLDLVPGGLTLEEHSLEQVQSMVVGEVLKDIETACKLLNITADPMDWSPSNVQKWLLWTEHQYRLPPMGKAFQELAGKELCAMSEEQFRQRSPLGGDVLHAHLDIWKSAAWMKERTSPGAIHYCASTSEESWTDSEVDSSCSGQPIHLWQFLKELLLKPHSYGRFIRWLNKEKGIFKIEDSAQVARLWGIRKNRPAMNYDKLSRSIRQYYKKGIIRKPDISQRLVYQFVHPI
Summary of the method: as §1

ETV7 = target: T10, ETV7 (Homo sapiens, UniProt Q9Y603 1-341); settings: protein: recombinant; tags: N-terminal GST; dsDNA, one strand shown
T10 sequence: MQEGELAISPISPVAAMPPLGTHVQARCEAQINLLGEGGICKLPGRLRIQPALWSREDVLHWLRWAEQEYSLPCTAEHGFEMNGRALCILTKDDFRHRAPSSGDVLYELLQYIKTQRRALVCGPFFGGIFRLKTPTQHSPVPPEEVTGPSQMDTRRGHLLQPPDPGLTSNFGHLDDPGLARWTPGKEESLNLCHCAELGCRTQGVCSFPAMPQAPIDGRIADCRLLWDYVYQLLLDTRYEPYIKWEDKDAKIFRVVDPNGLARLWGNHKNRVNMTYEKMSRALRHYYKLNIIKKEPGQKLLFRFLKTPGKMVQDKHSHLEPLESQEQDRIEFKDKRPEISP
Summary of the method: as §1

ELF5 = target: T11, ELF5 (Homo sapiens, UniProt Q9UKW6-2 1-255); settings: protein: recombinant; tags: N-terminal GST; dsDNA, one strand shown
T11 sequence: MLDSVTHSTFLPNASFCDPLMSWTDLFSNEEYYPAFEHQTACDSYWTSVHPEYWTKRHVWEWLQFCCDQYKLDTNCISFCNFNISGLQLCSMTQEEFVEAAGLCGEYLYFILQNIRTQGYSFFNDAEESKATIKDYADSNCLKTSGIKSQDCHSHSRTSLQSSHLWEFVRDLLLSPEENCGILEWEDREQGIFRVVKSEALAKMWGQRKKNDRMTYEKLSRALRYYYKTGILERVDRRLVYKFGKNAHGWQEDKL
Summary of the method: as §1

ETV3 = target: T12, ETV3 (Homo sapiens, UniProt P41162-2 1-143); settings: protein: recombinant; tags: N-terminal GST; dsDNA, one strand shown
T12 sequence: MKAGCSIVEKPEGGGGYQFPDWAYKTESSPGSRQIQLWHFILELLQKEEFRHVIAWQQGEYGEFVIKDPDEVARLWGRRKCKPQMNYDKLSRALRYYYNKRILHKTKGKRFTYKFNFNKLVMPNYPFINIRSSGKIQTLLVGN
Summary of the method: as §1

ETV6 = ETV6 (Homo sapiens, UniProt P41212 1-452); settings: protein: recombinant; tags: N-terminal GST; dsDNA, one strand shown
Summary of the method: as §1

Chain of HSF1 (Q00613 whole entry): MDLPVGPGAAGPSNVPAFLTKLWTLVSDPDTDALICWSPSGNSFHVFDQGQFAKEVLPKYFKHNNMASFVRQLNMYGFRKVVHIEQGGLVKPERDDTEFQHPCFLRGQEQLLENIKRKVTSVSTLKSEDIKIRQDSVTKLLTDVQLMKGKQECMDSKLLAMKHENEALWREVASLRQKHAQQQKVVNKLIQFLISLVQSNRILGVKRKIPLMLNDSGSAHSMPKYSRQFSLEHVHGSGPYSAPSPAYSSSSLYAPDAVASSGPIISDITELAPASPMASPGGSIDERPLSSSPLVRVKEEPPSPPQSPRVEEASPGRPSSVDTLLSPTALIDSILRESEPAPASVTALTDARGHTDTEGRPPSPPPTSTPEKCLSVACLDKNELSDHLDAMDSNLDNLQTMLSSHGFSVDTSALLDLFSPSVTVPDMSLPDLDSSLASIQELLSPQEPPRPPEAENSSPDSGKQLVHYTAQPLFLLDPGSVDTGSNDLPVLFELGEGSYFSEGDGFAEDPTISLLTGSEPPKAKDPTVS
Chain of ETV6 (P41212 whole entry): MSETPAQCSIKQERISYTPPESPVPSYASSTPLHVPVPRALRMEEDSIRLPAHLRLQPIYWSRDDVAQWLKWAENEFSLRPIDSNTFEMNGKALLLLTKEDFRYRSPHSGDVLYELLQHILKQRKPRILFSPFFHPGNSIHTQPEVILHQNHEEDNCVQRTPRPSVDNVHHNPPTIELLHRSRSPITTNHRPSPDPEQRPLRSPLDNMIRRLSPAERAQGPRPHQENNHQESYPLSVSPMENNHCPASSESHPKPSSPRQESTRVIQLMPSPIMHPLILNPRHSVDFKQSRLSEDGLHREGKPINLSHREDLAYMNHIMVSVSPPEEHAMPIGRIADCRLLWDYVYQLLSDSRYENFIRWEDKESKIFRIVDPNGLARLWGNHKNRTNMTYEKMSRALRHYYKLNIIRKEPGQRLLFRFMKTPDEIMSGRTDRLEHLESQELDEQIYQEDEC
Chain of ETV5 (P41161 whole entry): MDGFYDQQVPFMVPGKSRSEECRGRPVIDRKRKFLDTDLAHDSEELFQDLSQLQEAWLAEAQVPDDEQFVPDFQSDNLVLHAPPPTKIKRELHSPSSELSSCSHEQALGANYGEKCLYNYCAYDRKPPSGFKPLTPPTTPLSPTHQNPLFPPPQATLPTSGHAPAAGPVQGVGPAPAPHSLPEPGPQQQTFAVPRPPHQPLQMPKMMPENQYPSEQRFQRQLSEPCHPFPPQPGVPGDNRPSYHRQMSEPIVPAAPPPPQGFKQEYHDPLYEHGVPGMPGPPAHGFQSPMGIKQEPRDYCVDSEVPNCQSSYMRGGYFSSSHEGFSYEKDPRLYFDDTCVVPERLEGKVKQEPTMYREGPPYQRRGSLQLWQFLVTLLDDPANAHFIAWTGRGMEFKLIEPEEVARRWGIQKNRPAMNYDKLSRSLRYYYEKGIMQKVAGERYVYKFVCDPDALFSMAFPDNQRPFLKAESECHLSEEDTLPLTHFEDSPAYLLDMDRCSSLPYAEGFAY
Chain of ETV1 (P50549 whole entry): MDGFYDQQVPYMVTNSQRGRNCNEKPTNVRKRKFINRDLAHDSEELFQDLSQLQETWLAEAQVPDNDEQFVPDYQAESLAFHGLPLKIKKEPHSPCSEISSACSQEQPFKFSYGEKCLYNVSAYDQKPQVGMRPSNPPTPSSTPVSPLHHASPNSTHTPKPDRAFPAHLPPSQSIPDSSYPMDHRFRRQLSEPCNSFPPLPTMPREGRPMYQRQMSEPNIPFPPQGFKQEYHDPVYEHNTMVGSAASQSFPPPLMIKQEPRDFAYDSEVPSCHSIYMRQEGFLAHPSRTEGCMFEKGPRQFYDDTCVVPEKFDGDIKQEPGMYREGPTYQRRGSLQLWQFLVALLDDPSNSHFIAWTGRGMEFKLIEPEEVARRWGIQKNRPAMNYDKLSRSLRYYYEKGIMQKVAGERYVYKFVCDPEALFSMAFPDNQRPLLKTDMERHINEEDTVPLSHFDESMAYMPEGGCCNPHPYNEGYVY
Chain of CRX (O43186 whole entry): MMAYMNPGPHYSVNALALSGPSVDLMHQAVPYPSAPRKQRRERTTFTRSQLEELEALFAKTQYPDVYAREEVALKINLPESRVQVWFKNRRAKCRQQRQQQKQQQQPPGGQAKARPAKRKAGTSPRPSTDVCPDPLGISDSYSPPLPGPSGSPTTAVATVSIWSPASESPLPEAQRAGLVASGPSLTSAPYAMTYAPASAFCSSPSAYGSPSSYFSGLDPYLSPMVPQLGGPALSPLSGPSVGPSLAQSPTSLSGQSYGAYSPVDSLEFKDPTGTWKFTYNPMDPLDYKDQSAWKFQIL
Chain of ELF4 (Q99607 whole entry): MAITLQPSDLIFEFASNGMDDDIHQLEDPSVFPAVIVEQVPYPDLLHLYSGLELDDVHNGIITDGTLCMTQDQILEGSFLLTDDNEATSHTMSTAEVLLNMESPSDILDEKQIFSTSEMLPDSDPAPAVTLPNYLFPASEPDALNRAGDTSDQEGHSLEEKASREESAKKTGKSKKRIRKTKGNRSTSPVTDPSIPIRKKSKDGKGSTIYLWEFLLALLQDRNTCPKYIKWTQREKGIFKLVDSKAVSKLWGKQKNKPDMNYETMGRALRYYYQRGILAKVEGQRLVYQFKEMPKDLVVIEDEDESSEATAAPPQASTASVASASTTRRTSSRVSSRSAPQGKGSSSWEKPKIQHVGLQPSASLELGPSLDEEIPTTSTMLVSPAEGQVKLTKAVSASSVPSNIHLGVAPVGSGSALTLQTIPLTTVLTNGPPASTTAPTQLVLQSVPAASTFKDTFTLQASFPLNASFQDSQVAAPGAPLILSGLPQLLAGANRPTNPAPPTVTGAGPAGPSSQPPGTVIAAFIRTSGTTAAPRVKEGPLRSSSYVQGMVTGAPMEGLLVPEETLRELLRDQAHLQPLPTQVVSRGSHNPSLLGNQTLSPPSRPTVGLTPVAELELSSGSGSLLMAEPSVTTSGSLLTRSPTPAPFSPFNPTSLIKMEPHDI

For AATACC, the binding signal (FEV) was 1.23 fold enrichment (6-mer frequency, TF over GST control), the binding signal (ETV5) was 1.13 fold enrichment (6-mer frequency, TF over GST control) and the binding signal (HSF1) was 1.19 fold enrichment (6-mer frequency, TF over GST control). The binding signal (SPIC) was 1.15 fold enrichment (6-mer frequency, TF over GST control), the binding signal (ELF4) was 1.1 fold enrichment (6-mer frequency, TF over GST control) and the binding signal (ELK4) was 1.11 fold enrichment (6-mer frequency, TF over GST control). For the same sequence, the binding signal (ETV2) was 1.17 fold enrichment (6-mer frequency, TF over GST control), the binding signal (ELF3) was 1.12 fold enrichment (6-mer frequency, TF over GST control) and the binding signal (CRX) was 1.44 fold enrichment (6-mer frequency, TF over GST control). The binding signal (ETV1) was 1.22 fold enrichment (6-mer frequency, TF over GST control), the binding signal (ERF) was 1.29 fold enrichment (6-mer frequency, TF over GST control) and the binding signal (ETV3L) was 1.15 fold enrichment (6-mer frequency, TF over GST control). The binding signal (ETS2) was 1.21 fold enrichment (6-mer frequency, TF over GST control), the binding signal (SPDEF) was 1.11 fold enrichment (6-mer frequency, TF over GST control) and the binding signal (ETV7) was 1.21 fold enrichment (6-mer frequency, TF over GST control). For the same sequence, the binding signal (ELF5) was 1.17 fold enrichment (6-mer frequency, TF over GST control), the binding signal (ETV3) was 1.17 fold enrichment (6-mer frequency, TF over GST control) and the binding signal (ETV6) was 1.16 fold enrichment (6-mer frequency, TF over GST control).
